# Screens (PubChem BioAssay)
# CtBP-E1A inh: blocks the CtBP interaction with E1A; AID 651724; AlphaScreen GST-E1A/His-CtBP binding, 1536-well; active compounds read low; activity change, % (no concentration beside the values); 340,000 tested, 0.49% active; in the data active = activity change below about -65%; inconclusive = mostly about -30% to -63%; note: % is set by controls: 0 for no effect and ±100 for the full control effect
#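 Protein mix (5X: 125 nM each GST-E1A, His-CtBP) was incubated with pinned compound 2 h at 37 deg C in dark, in 50 mM Tris pH 8.0 buffer with 300 mM NaCl. Glutathione donor and nickel acceptor beads followed; AlphaScreen signal read after 1 h.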
# BAZ2B inh: blocks human BAZ2B | 360,000 tested, 4.4% active | Q9UIF8 | Potency, µM (titrated, usually from 114 µM), for inactives: at the highest dose activity change, negative = inhibition, actives largely listed as inhibitors | AID 504333 | AlphaScreen BAZ2B-H3K14Ac peptide displacement; note: potency is the fitted concentration of half-maximal effect; % is set by controls: 0 for no effect and ±100 for the full control effect; nearly all actives have a fitted effect of over 60% in size
#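 In this displacement format the biotinylated H3(5-23) peptide acetylated at Lys14 serves as ligand at 50 nM, with BAZ2B at 50 nM in PBS pH 7.4 containing 0.01% Tween-20. Donor and acceptor beads are 10 ug/mL final.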
# HP1b chromo inh: HP1-beta chromodomain-methylated histone interaction inhibition | Potency, µM (top dose mostly 114 µM), inactives show at the highest dose activity change, negative = inhibition, most hits filed as inhibitors | AlphaScreen HP1-beta / biotin-H3K9me3 peptide binding | 390,000 tested, 0.56% active | AID 540317; note: potency is the fitted concentration of half-maximal effect; nearly all actives have a fitted effect of over 70% in size
# Target sequence (P83916 whole entry, looked up): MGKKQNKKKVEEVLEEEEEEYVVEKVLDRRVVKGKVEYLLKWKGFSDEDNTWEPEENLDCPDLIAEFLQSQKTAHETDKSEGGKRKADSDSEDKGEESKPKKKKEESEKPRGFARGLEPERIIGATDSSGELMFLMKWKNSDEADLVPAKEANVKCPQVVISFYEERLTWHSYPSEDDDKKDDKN
#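 HP1-beta protein (50 nM final) preincubated 30 min at room temperature with biotinylated H3(1-18)K9me3 peptide (50 nM) in PBS pH 7.4, 0.01% Tween-20, then compound added for 30 min. AlphaScreen streptavidin donor/nickel chelate acceptor beads (10 ug/mL final), 30 min dark, luminescence read.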
# Six1-Eya2 inh: blocks human Six1 binding to Eya2 | Q15475+O00167 | AlphaScreen GST-Six1/His-Eya2 binding, biochemical; active compounds read low | activity change, % (no concentration beside the values) | 360,000 tested, 0.56% active | AID 651725; in the data active = activity change below about -65%; inconclusive = mostly about -30% to -63%; note: % is set by controls: 0 for no effect and ±100 for the full control effect
#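 Homogeneous AlphaScreen proximity assay pairing GST-Six1 with His-tagged Eya2 (added as 5X mix: 250 nM and 500 nM) in 50 mM Tris pH 8.0, 300 mM NaCl, 1 mM TCEP. Glutathione donor and nickel acceptor beads; 1 h, 37 °C, dark.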
# JMJD2A Tudor inh: JMJD2A Tudor domain (human) inhibition; AlphaScreen JMJD2A-Tudor / H3K4me3 peptide binding; 390,000 tested, 4.4% active; O75164; Potency, µM (highest dose often 114 µM), for the others: at the top dose activity change, negative = inhibition, hits mostly inhibitors; note: potency is the fitted concentration of half-maximal effect; % is set by controls: 0 for no effect and ±100 for the full control effect; nearly all actives have a fitted effect of over 50% in size
# G9a inh: G9a (human) methyltransferase inhibition; Q96KQ7; G9a H3K9 monomethylation, AlphaScreen, 2 h; Potency, µM (series often up to 102 µM), for the others: at the highest dose activity, negative = inhibition, most hits filed as inhibitors; 350,000 tested, 8.8% active; note: potency is the fitted concentration of half-maximal effect; % is set by controls: 0 for no effect and ±100 for the full control effect; nearly all actives have a fitted effect of over 75% in size
# Target sequence (Q96KQ7 913-1193 limits assumed): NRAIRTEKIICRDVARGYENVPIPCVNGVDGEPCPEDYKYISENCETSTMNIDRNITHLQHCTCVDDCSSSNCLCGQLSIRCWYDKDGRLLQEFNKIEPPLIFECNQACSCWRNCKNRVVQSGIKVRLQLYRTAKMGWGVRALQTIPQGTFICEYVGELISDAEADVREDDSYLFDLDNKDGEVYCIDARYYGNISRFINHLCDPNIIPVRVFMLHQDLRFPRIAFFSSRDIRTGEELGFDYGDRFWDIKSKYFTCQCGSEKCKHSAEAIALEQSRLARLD
#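 Using a bead-based AlphaScreen, monomethylated H3K9 product from 2 h room-temperature reactions (G9a 20 nM, peptide 500 nM, SAM 20 uM) was detected with 0.5 ug/mL rabbit anti-H3K9me1 antibody.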
# * = called active by the depositor; ? = inconclusive; · = no result shown; ! = not confirmed by another sample; [ ] = remark or other dose. Shown are actives, neighbours in structure and some others; about 10% of the full set was active somewhere. Unless noted, calls come from the whole dose curve; as a rule, active = well fitted inhibition curve with a large enough effect; inconclusive = small, poorly fitted or top-dose-only effect; inactive = no such curve, though single readings can be large or run the other way.
SMILES,CtBP-E1A inh,BAZ2B inh,HP1b chromo inh,Six1-Eya2 inh,JMJD2A Tudor inh,G9a inh
Cc1ccc(C(C(=O)NC(C)(C)C)N(CC2CCCO2)C(=O)Cn2nnc(-c3ccc(C)o3)n2)cc1 (stereo not given),-0.9,-9.9%,-1.0%,-2.3,-21.2%,44.7µM*
CC(=O)Oc1c(/C=C(\C#N)C(N)=O)[nH]c2ccccc12,·,-36.2%,4.6%,-21.1,-17.3%,11.2µM*
COc1ccc(OCCn2nnc3sc4c(c3c2=O)CCCC4)cc1,·,50.1µM*,3.0%,·,79.4µM*,-2.7%[59 µM]
O=[N+]([O-])c1ccc(C[n+]2cccc3ccccc32)cc1,-2.0,-18.0%,21.9%,0.0,1.7%,14.1µM*
O=C1CN(C(=O)c2ccc(Br)o2)C(c2ccccc2)c2cc(Cl)ccc2N1 (stereo not given),-6.1,?,-4.8%,-17.0,-34.0%,56.2µM*
O=C(CCc1nnc2ccc(NCc3ccco3)nn12)Nc1ccccn1,·,50.1µM*,32.3%,-14.0,11.3%,?
CC(C)CNc1nc(Oc2ccc(OCC(N)=O)nn2)nc(N2CCOCC2)n1,·,-4.0%,32.5%,·,-13.2%,0.5%[59 µM]
CC1C(=O)NN=C1C(=O)N/N=C\c1ccc(O)cc1O (stereo not given),-10.9,11.2µM*,16.2%,-92.1*,39.8µM*,4.5%[59 µM]
CC(C)(C)c1ccc(OCC(=O)NN2Cc3ccccc3C2=N)cc1,12.4,-13.5%,52.3%,-6.2,-2.1%,50.1µM*
O=C(O)CCN1C(=O)c2ccc(NC(=O)Cc3ccc(Cl)cc3)cc2C1=O,5.0,-0.4%,41.9%,-1.1,-0.7%,-33.9%
COc1ccc(CC(N)c2csc(Nc3ncccn3)n2)cc1 (stereo not given),-79.6*,·,·,-71.0*,·,·
CC1C(=O)OC2C1CCC1(C)CCC(=O)C(C)C21 (stereo not given),1.8,12.8%,51.0%,-3.0,50.1µM*,22.4µM*
O=C(NCc1ccc(F)cc1)c1cc(C2CCCCN2S(=O)(=O)c2ccc(F)cc2F)on1 (stereo not given),-3.0,·,·,-7.0,·,·
COCC1CCN(C(=O)c2ccc3oc(C(C)C)nc3c2)C1 (stereo not given),4.5,·,·,3.9,·,·
CCC1CCCCN1C(=O)Cn1c(=O)n(-c2ccc(Cl)c(Cl)c2)c(=O)c2c(C)c(C(=O)N(C)C)sc21 (stereo not given),·,-12.4%,10.6%,·,-19.7%,4.0%[59 µM]
CCCOc1ccc(CNC(=O)c2cc3ccccn3n2)cc1,·,0.2%,26.0%,·,-20.1%,9.5%[59 µM]
CC(=O)c1cc2c(cc1NC(=O)Cc1c(C)noc1C)OCO2,-1.7,·,12.2%,-7.9,-26.7%,·
Cc1c([N+](=O)[O-])cc(C(=O)Oc2ccc(Br)cc2C(=S)N2CCCCC2)cc1[N+](=O)[O-],-17.7,?,-28.3%,-22.1,?,8.91µM*
O=C1C=CC(=O)N1c1ccc(I)cc1Cl,·,1.2%,·,·,·,12.3%[12.7 µM]
Cc1ccc(S(=O)(=O)Nc2ccc(Nc3nccn4c(-c5ccc6ccccc6c5)cnc34)cc2)cc1,-9.9,·,·,-2.9,·,·
CC(/C=C/c1ccco1)=N\NC(=O)c1cc(C)[nH]n1,-19.0,-9.3%,13.8%,-23.7,-26.1%,50.1µM*
CC1=C(C(=O)Nc2ccccc2)C2(CCCCC2)C(C#N)=C(SCC(N)=O)N1,-8.1,?,-14.6%,-6.8,14.1µM*,9.9%
COc1ccc(CN2CCN(Cc3c[nH]c4ccccc34)CC2)cc1,-13.6,20µM*,35.5µM*,-6.3,0.794µM*,?
CCn1nc(NS(=O)(=O)c2ccc(C)cc2)c2cc3ccccc3nc21,-28.4,-0.7%,46.4%,-12.0,-14.5%,·
COc1ccccc1NC(=O)C(=O)NCCc1csc(-c2cccc(F)c2)n1,·,0.8%,14.4%[57 µM],·,-6.1%,15.5%[59 µM]
Cc1cc(/C=C(\C#N)c2nnc(N3CCOCC3)n2-c2ccccc2)c(C)n1-c1ccccc1,·,50.1µM*,·,·,·,?
COc1ccc(-n2cc(-c3ccccc3)[nH]c2=S)cc1,-7.9,?,-6.9%,-7.8,8.91µM*,1.58µM*
O=S(=O)(NCc1cccnc1)c1ccc(Cl)s1,-10.2,-30.9%,29.3%,-0.8,?,?
CC(C)CC(=O)NC1CC(=O)N(c2ccc3c(c2)OCCO3)C1 (stereo not given),·,-8.0%,-21.6%,·,100µM*,-1.8%[59 µM]
